The record followed here is PubChem BioAssay AID652071 (NMMLSC, 2013).

SMILES strings stand for the structures. Unmarked numbers belong to inactive results. How the calls were made is not given here.

This assay can be described thus: yeast cytosolic pH changes via V-ATPase – S. cerevisiae, pHLuorin, powder set 4, dose response (AID 652071). The note with it: S. cerevisiae pHLuorin cytosolic pH fluorescence; series mostly up to 100 µM; response change, sign ambiguous: at the top concentration.
`CN1CCN(c2ccccc2NC(=O)c2cncc(Cl)n2)CC1`: the “response change, sign ambiguous” value was -1.67%.

As to `CC(=O)N1CCN(c2ccccc2NC(=O)c2ccc(S(C)(=O)=O)o2)CC1`, the “response change, sign ambiguous” value was -31.2%. The same measure for `CC(=O)N1CCN(c2ccccc2NC(=O)c2cccc(Cl)n2)CC1`: 16.4%. The value for `CS(=O)(=O)c1cccc(C(=O)Nc2ccccc2N2CCOCC2)c1` was 17.9%; that for `O=C(Nc1ccccc1N1CCCCC1)c1ccc(C(F)(F)F)o1` was -23.6%. Regarding `CC(=O)N1CCN(c2ccccc2NC(=O)c2ccc(CN(C)C)o2)CC1`, the “response change, sign ambiguous” value is -7.44%. The same measure for `CC(=O)N1CCN(c2ccccc2NC(=O)c2cccc(C(N)=O)c2)CC1`: -43%. Take `CC(=O)N1CCN(c2ccccc2NC(=O)c2cccc(S(C)(=O)=O)c2)CC1`: the “response change, sign ambiguous” value is 20.5%. The value for `CN1CCN(c2ccccc2NC(=O)c2ccc(Br)o2)CC1` was 2.63%; that for `N#CCc1cccc(C(=O)Nc2ccccc2N2CCCCC2)c1` was -36.8%; that for `Cc1ccc(C(=O)Nc2ccccc2N2CCCCC2)o1` was -65.7%.

For the compound `Cc1ccnc(C(=O)Nc2ccccc2N2CCCCC2)c1`, the “response change, sign ambiguous” value is -34.3%. The value for `O=C(Nc1ccccc1N1CCOCC1)c1ccc(Cl)o1` was -7.94%; that for `CN1CCN(c2ccccc2NC(=O)c2cccc(C(N)=O)c2)CC1` was -19.6%; that for `CN1CCN(c2ccccc2NC(=O)c2cccc(CC#N)c2)CC1` was -0.68%. The value for `N#CCc1cccc(C(=O)Nc2ccccc2N2CCOCC2)c1` was 12%; that for `CC(=O)N1CCN(c2ccccc2NC(=O)c2ccc(-c3ccccc3)o2)CC1` was -14.9%.

With `CN1CCN(c2ccccc2NC(=O)c2ccc(-c3ccccc3)o2)CC1`, the “response change, sign ambiguous” value was 76.2%. The same measure for `CN(C)Cc1cccc(C(=O)Nc2ccccc2N2CCCCC2)c1`: -22.9%; for `O=C(Nc1ccccc1N1CCCCC1)c1cccc(Cl)n1`: -40.8%. The value for `CC(C)(C)c1ccc(C(=O)Nc2ccccc2N2CCCCC2)o1` was -24.8%; that for `COCc1ccc(C(=O)Nc2ccccc2N2CCN(C)CC2)o1` was 17.8%; that for `NC(=O)c1ccc(C(=O)Nc2ccccc2N2CCCCC2)o1` was -23.9%.

Turning to `O=C(c1ccc(Cl)o1)N1CCN(c2nc3ccc(F)cc3s2)CC1`, the “response change, sign ambiguous” value was -3.92%. The same measure for `N#Cc1cccc(C(=O)Nc2ccccc2N2CCCCC2)c1`: -29.4%; for `CN1CCN(c2ccccc2NC(=O)c2ccc(C(F)(F)F)o2)CC1`: -7.3%; for `O=C(Nc1ccccc1N1CCCCC1)c1cccc(C(F)(F)F)n1`: -18.9%. With `CN1CCN(c2ccccc2NC(=O)c2cccc(C(F)(F)F)c2)CC1`, the “response change, sign ambiguous” value was -1.46%. On to `CC(=O)N1CCN(c2ccccc2NC(=O)c2cccc(CC#N)c2)CC1`, for which the “response change, sign ambiguous” value is -0.81%.

With `CN1CCN(c2ccccc2NC(=O)c2cncc(N)n2)CC1`, the “response change, sign ambiguous” value was -3.21%. The value for `CC(=O)N1CCN(c2ccccc2NC(=O)c2ccc(C(N)=O)o2)CC1` was 0%; that for `CC(=O)N1CCN(c2ccccc2NC(=O)c2cncc(Cl)n2)CC1` was -21.5%. For the compound `O=C(Nc1ccccc1N1CCCCC1)c1ccc(Cl)o1`, the “response change, sign ambiguous” value is -19.9%. On to `CC(=O)N1CCN(c2ccccc2NC(=O)c2cccc(C#N)c2)CC1`, for which the “response change, sign ambiguous” value is -35.1%.
